SMILES strings stand for the structures. This is part of a sample that, as a whole, favours compounds with a hit. Of some 83,000 tested, about 20% had one in any assay.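 In brief: 96-well plates, 48 h treatment, single concentration, percent growth endpoint.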 Values without a mark were called inactive. Calls of active or inactive are those of the source. How the source made its calls: active means growth percent below 10; inactive means the rest.

From PubChem BioAssay (NCI) come the findings set out here.

The subject of one assay is 786-0 renal. Put plainly: NCI-60 one-dose screen, 48 h (100 = growth as untreated, 0 = no growth, -100 = all killed). To be noted: 10 µM unless noted.
`Cc1ccc(Cl)cc1NC(=O)c1cc2ccccc2cc1O`: the growth was -6.83% (active).

Take `COc1ccc(NC(=O)CSc2nc(C)c(C(C)=O)n2-c2ccc([N+](=O)[O-])cc2)cc1`: the growth was 83.9%.

Consider `O=C(NC(Cc1nnc2n(Cc3ccccc3)c(=O)c3c4c(sc3n12)CCCC4)c1ccc(Cl)cc1)c1ccccc1` (stereo unspecified), for which the growth was 38.3%.

Consider `COc1cc(C2CC(=O)Nc3c2c(C)nn3-c2nc3ccccc3[nH]2)c(OC)c(OC)c1OC` (stereo unspecified), for which the growth was 27.6%.

Regarding `Cn1c(-c2c(N)n(Cc3ccc(C(F)(F)F)cc3)c3nc(C#N)c(C#N)nc23)nc2ccccc21`, the growth is 3.33% (active).

Regarding `N#Cc1c(-c2ccccc2)cc(-c2ccc(Nc3nc(Nc4ccc(F)cc4)nc(Nc4ccc(F)cc4)n3)cc2)nc1N`, the growth is 83.9%.

On to `Cc1c(O)cc(-c2cnc(N/N=C\c3ccc(Cl)cc3)s2)c(O)c1C`, for which the growth was 110%.

For `COc1ccc2c(c1)O/C(=C\c1cccc(OCC(=O)Nc3nc4ccccc4s3)c1)C2=O`, the growth is 92.2%.

On to `Cn1c2c(c3ccc(Cl)c(Cl)c31)C(C#N)C1(CCNCC1)NC2=O` (stereo unspecified), for which the growth is 54.5%.

Regarding `COc1ccc(C2=NN(C(=O)c3cc(OC)c(OC)c(OC)c3)C(c3ccc(Cl)cc3)C2)cc1OC` (stereo unspecified), the growth was 22.5%.

For the molecule `CCN(CC)CCN1CC(O)=C(c2nc(-c3ccc(Cl)cc3)cs2)C1=N`, the growth is -68.5% (active).

`C=C(C)[C@@H]1CC=C2c3sc(-c4ccc(C)cc4)nc3C[C@@H](C)[C@]2(C)C1`: the growth was 109%.

In the case of `COC(=O)c1c2c(c[n+]([O-])c1C)C(=O)C=CC2=O`, the growth is 91.6%.

Regarding `COc1ccc(NC(=O)CSc2nnc(-c3cc(-c4ccccc4)nc4ccccc34)n2-c2ccccc2)cc1`, the growth was 97.3%.

Take `COc1cc(C2CC(=O)Nc3c2c(C)nn3-c2nc3ccccc3[nH]2)cc2c1OCC(=O)N2` (stereo unspecified): the growth was 58.5%.

Turning to `Cc1cc(Cl)nc(NCc2cc(Nc3ccnc4cc(Cl)ccc34)ccc2F)n1`, the growth is 76%.

In the case of `COc1ccc2c(c1)[nH]c(=O)c1c3cccnc3cn21`, the growth is 25.7%.

On to `Cc1ccc(Cc2cnc(NC(=O)c3ccc4noc(-c5ccccc5)c4c3)s2)cc1`, for which the growth was 96.2%.

As to `CC1=CN2C(=O)C3C4=C(CCCC4)SC3N=C2CN1c1c(C)cccc1C` (stereo unspecified), the growth was 75.9%.

Consider `Cc1ccc2[nH]c(=O)c3c(c2c1)OC(N)=C(C#N)C31c2cc(Br)ccc2-c2ccc(Br)cc21`, for which the growth is 46.4%.

In the case of `CS(=O)(=O)c1ccc(Nc2nc(N[C@H]3CCCC[C@H]3N)nc3cc[nH]c(=O)c23)cc1`, the growth is 22.5%.

Regarding `O=C(NCCCNc1cc(-c2cn(-c3ccccc3)nc2-c2cccc(O)c2)ccn1)c1cccc(O)c1`, the growth is 63.8%.

As for `COc1ccc(C(=O)COc2ccc(/C=C3\Oc4ccccc4C3=O)cc2)cc1`, the growth was 98.1%.

As to `Cc1ccc(C2SCC(=O)N2Cc2ccccc2)cc1` (stereo unspecified), the growth is 89.2%.

`Cc1cccc(Cc2cnc(NC(=O)/C=C/c3ccco3)s2)c1`: the growth is 36%.

With `CN(C)CCNc1nc2ccccc2c2c1c1c(n2Cc2ccccc2)-c2ccccc2C1=O`, the growth is -89.6% (active).

In the case of `Cc1occc1-c1n[nH]c(=S)n1N1C(=O)CSC1=S`, the growth is 100%.

Turning to `Cc1cccc(NC(=O)CSc2nc3ccccc3[nH]2)c1`, the growth was 103%.

`Cc1ccccc1NC(=O)N/C(N)=N/c1nc(C)c(C)s1`: the growth is 51.4%.

Turning to `NNC(=O)c1nc(N)n(-c2ccc(S(N)(=O)=O)cc2)n1`, the growth is 95.7%.

On to `COc1cc(CCC[P+](c2ccccc2)(c2ccccc2)c2ccccc2)cc2c1OCO2`, for which the growth is 63.9%.

Turning to `O=C1/C(=C2/C=Nc3ccccc32)N(O)c2ccccc21`, the growth is 104%.

For `COc1ccccc1N1C(=O)/C(=C/C2=Cc3ccccc3OC2)SC1=S`, the growth is 101%.

`C=CCn1c(C)nc2cc(Nc3nc(Cl)nc4ccccc34)ccc21`: the growth is 87.8%.

In the case of `COc1cc(/C=C/C(=O)c2c(C)nc3ccccc3c2C)ccc1OCCCN1CCN(C(=O)c2ccco2)CC1`, the growth was 85.9%.

With `Cn1cc(-c2csc(-c3ccccc3)n2)c2cccnc21`, the growth was -77.4% [100 µM] (active).

For the molecule `N=C(N)c1ccc(-c2ccc(-c3cncc4ccccc34)s2)s1`, the growth is -84.6% (active).

`CC(C)CC(NC(=O)CN(Cc1ccccc1)S(C)(=O)=O)C(=O)O` (stereo unspecified): the growth is 93.6%.

The test system of a further assay is COLO 205 colon. Described as above. The note with it: 10 µM unless noted.
For `Cc1ccc(Cl)cc1NC(=O)c1cc2ccccc2cc1O`, the growth is 1.54% (active).

Consider `COc1ccc(NC(=O)CSc2nc(C)c(C(C)=O)n2-c2ccc([N+](=O)[O-])cc2)cc1`, for which the growth is 102%.

Regarding `O=C(NC(Cc1nnc2n(Cc3ccccc3)c(=O)c3c4c(sc3n12)CCCC4)c1ccc(Cl)cc1)c1ccccc1` (stereo unspecified), the growth is 106%.

For `COc1cc(C2CC(=O)Nc3c2c(C)nn3-c2nc3ccccc3[nH]2)c(OC)c(OC)c1OC` (stereo unspecified), the growth is 41.2%.

As to `Cn1c(-c2c(N)n(Cc3ccc(C(F)(F)F)cc3)c3nc(C#N)c(C#N)nc23)nc2ccccc21`, the growth is -89.7% (active).

Turning to `N#Cc1c(-c2ccccc2)cc(-c2ccc(Nc3nc(Nc4ccc(F)cc4)nc(Nc4ccc(F)cc4)n3)cc2)nc1N`, the growth is 81.9%.

Regarding `Cc1c(O)cc(-c2cnc(N/N=C\c3ccc(Cl)cc3)s2)c(O)c1C`, the growth is 106%.

For the molecule `COc1ccc2c(c1)O/C(=C\c1cccc(OCC(=O)Nc3nc4ccccc4s3)c1)C2=O`, the growth was 104%.

With `Cn1c2c(c3ccc(Cl)c(Cl)c31)C(C#N)C1(CCNCC1)NC2=O` (stereo unspecified), the growth was -76.6% (active).

With `COc1ccc(C2=NN(C(=O)c3cc(OC)c(OC)c(OC)c3)C(c3ccc(Cl)cc3)C2)cc1OC` (stereo unspecified), the growth was 12.3%.

With `CCN(CC)CCN1CC(O)=C(c2nc(-c3ccc(Cl)cc3)cs2)C1=N`, the growth is -58.3% (active).

Regarding `C=C(C)[C@@H]1CC=C2c3sc(-c4ccc(C)cc4)nc3C[C@@H](C)[C@]2(C)C1`, the growth is 108%.

In the case of `COC(=O)c1c2c(c[n+]([O-])c1C)C(=O)C=CC2=O`, the growth is 33.5%.

Regarding `COc1ccc(NC(=O)CSc2nnc(-c3cc(-c4ccccc4)nc4ccccc34)n2-c2ccccc2)cc1`, the growth is 116%.

On to `COc1cc(C2CC(=O)Nc3c2c(C)nn3-c2nc3ccccc3[nH]2)cc2c1OCC(=O)N2` (stereo unspecified), for which the growth is 79.2%.

Take `Cc1cc(Cl)nc(NCc2cc(Nc3ccnc4cc(Cl)ccc34)ccc2F)n1`: the growth was 75.8%.

For the molecule `COc1ccc2c(c1)[nH]c(=O)c1c3cccnc3cn21`, the growth was -45.4% (active).

With `Cc1ccc(Cc2cnc(NC(=O)c3ccc4noc(-c5ccccc5)c4c3)s2)cc1`, the growth is 107%.

For `CC1=CN2C(=O)C3C4=C(CCCC4)SC3N=C2CN1c1c(C)cccc1C` (stereo unspecified), the growth was 110%.

With `Cc1ccc2[nH]c(=O)c3c(c2c1)OC(N)=C(C#N)C31c2cc(Br)ccc2-c2ccc(Br)cc21`, the growth was 30.2%.

In the case of `CS(=O)(=O)c1ccc(Nc2nc(N[C@H]3CCCC[C@H]3N)nc3cc[nH]c(=O)c23)cc1`, the growth is -3.93% (active).

As to `O=C(NCCCNc1cc(-c2cn(-c3ccccc3)nc2-c2cccc(O)c2)ccn1)c1cccc(O)c1`, the growth is 80.2%.

In the case of `COc1ccc(C(=O)COc2ccc(/C=C3\Oc4ccccc4C3=O)cc2)cc1`, the growth was 99.2%.

Take `Cc1ccc(C2SCC(=O)N2Cc2ccccc2)cc1` (stereo unspecified): the growth is 109%.

For `Cc1cccc(Cc2cnc(NC(=O)/C=C/c3ccco3)s2)c1`, the growth was 2.49% (active).

For the molecule `CN(C)CCNc1nc2ccccc2c2c1c1c(n2Cc2ccccc2)-c2ccccc2C1=O`, the growth is -76.9% (active).

With `Cc1occc1-c1n[nH]c(=S)n1N1C(=O)CSC1=S`, the growth was 111%.

`Cc1cccc(NC(=O)CSc2nc3ccccc3[nH]2)c1`: the growth was 110%.

For `Cc1ccccc1NC(=O)N/C(N)=N/c1nc(C)c(C)s1`, the growth is 10.1%.

Take `NNC(=O)c1nc(N)n(-c2ccc(S(N)(=O)=O)cc2)n1`: the growth was 103%.

`COc1cc(CCC[P+](c2ccccc2)(c2ccccc2)c2ccccc2)cc2c1OCO2`: the growth was 3.37% (active).

Take `O=C1/C(=C2/C=Nc3ccccc32)N(O)c2ccccc21`: the growth is 104%.

Consider `COc1ccccc1N1C(=O)/C(=C/C2=Cc3ccccc3OC2)SC1=S`, for which the growth was 109%.

Regarding `C=CCn1c(C)nc2cc(Nc3nc(Cl)nc4ccccc34)ccc21`, the growth is 126%.

Take `COc1cc(/C=C/C(=O)c2c(C)nc3ccccc3c2C)ccc1OCCCN1CCN(C(=O)c2ccco2)CC1`: the growth was 99.1%.

Take `Cn1cc(-c2csc(-c3ccccc3)n2)c2cccnc21`: the growth is -67.2% [100 µM] (active).

`N=C(N)c1ccc(-c2ccc(-c3cncc4ccccc34)s2)s1`: the growth is -78.1% (active).

On to `CC(C)CC(NC(=O)CN(Cc1ccccc1)S(C)(=O)=O)C(=O)O` (stereo unspecified), for which the growth was 112%.
